The list is not random: actives were taken first. Their share in the collection is about 3.5%.
GPR151 ag = human GPR151 activation; Q8TDV0; activation, % at 11.2 µM; 1% of 650,000 active; PathHunter beta-arrestin GPR151 cells, luminescence; AID 1508602; in the data active = activation above about 4.9%
Target sequence (Q8TDV0 whole entry, looked up): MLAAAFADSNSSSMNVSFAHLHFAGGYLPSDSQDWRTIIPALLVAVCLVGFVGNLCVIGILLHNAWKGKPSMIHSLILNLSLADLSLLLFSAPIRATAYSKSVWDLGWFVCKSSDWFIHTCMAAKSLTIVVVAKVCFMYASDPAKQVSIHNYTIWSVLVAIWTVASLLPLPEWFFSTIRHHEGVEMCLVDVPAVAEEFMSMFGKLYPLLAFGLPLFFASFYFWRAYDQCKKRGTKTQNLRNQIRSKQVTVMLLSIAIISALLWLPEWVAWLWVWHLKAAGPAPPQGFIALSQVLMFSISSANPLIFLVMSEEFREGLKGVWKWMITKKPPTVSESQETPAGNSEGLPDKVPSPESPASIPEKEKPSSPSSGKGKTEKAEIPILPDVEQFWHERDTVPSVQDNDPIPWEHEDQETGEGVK
FBW7 activator = activators of human E3 ligase FBW7 | normalized activity (activation), % at 26.1 µM | Q969H0 | AlphaScreen FBW7–phospho-cyclin E peptide binding, activator screen | 0.13% of 650,000 active; in the data active = normalized activity above about 1.9%;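 note: purified mutant Fbw7 with reduced substrate affinity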
MITF primary = human MITF inhibition, primary screen; AlphaScreen MITF homodimerization, bead proximity signal; inhibition, % at 2.6 µM; 0.91% of 650,000 active; in the data active = inhibition above about 50%
TEAD-YAP inh = TEAD-YAP interaction inhibition | HEK-TIYL cells, TEAD-Gal4/YAP UAS-luciferase luminescence | inhibition, % at 9.12 µM | 1.4% of 640,000 active; in the data active = inhibition above about 32%
Large screens that a line does not name were inactive.

O=C(c1ccc(-n2cccc2)cc1)N1CCC(c2nnc(-c3ccco3)o2)CC1	FBW7 activator 2.2
Cc1cccc(S(=O)(=O)NC(CCC(=O)O)C(=O)O)c1 (configuration not stated)	none
Cn1ccsc1=NC(=O)C1COc2ccccc2O1 (configuration not stated)	none
COc1cc(OC)nc(Oc2ccccc2C(=O)NNC(C)(C)C)n1	none
O=C(CN1C(=O)C2C3C=CC(C4CC34)C2C1=O)N1CCC(c2ccncc2)CC1 (configuration not stated)	TEAD-YAP inh 50
CCOc1ccc(NC(=O)c2cc3ccccn3n2)cc1	none
CCN1C(=O)N(CC)C2NC(=S)NNC21 (configuration not stated)	TEAD-YAP inh 82
CC(=O)Nc1cccc(-c2nc(-c3ccccc3)nc3ccccc23)c1	FBW7 activator 1.9
O=C(CSc1nc2[nH]ncc2c(=O)n1-c1ccc(Cl)cc1)NCc1cccs1	none
CCOc1ccccc1-c1c2cc(O)c(=O)cc-2oc2cc(O)c(O)cc12	MITF primary 103.0
COc1ccc(-n2nc3ccc(NC(=O)c4cc5ccccc5cc4OC)cc3n2)cc1	none
O=C(CCCCn1c(=O)[nH]c2ccccc2c1=O)N1CC=C(c2ccccc2)CC1	none
COc1ccc(C2CC(=O)C3=C(C2)NC(C)=C(C(=O)OC(C)C)C3c2cccc(Br)c2)cc1OC (configuration not stated)	none
O=C1C(=O)N(CC2CCCO2)C(c2ccc(Cl)cc2)/C1=C(/O)c1ccccc1 (configuration not stated)	none
Cc1ccc(C(=O)NCc2cccs2)cc1C	none
O=C(Nc1nnc(C23CC4CC(CC(C4)C2)C3)s1)c1ccco1	FBW7 activator 1.9
COc1ccc(NC(=O)CCCCCn2c(SCC(=O)Nc3ccccc3OC)nc3ccsc3c2=O)cc1	none
COc1ccc(Br)cc1C(=O)N/C(=C\c1cccc([N+](=O)[O-])c1)C(=O)Nc1ccc(C)c(Cl)c1	none
CCCC(=O)NC(c1ccccc1OC)c1ccc2cccnc2c1O (configuration not stated)	TEAD-YAP inh 76
CC1CCCCN1S(=O)(=O)c1ccc(NC2=NS(=O)(=O)c3ccccc32)cc1 (configuration not stated)	none
CN1C(=O)/C(=C/C2=Cc3ccccc3OC2)SC1=S	none
Cc1ccc(Oc2ccc(C(F)(F)F)cc2NC(=O)C2CCN(c3ccc(C(F)(F)F)cc3[N+](=O)[O-])CC2)cc1	none
COc1ccccc1C(NC(=O)C1CCCCC1)c1ccc2cccnc2c1O (configuration not stated)	TEAD-YAP inh 61
CC1(C2CCN(Cc3c(F)cccc3Cl)CC2)NC(=O)N(Cc2ccsc2)C1=O (configuration not stated)	none
CCCCNc1ncnc2sc(C)cc12	TEAD-YAP inh 36.9
CCCCN1C(=O)C(=O)c2cc(Br)ccc21	TEAD-YAP inh 41
COCCNc1c(-c2ccc(OC)c(O)c2)nc2cnccn12	none
COc1ccc(-c2nc(-c3cccs3)no2)cc1	TEAD-YAP inh 75
C/C(=N\NC(=O)C1COc2ccccc2O1)c1ccc(Br)cc1 (configuration not stated)	TEAD-YAP inh 38
CN(C)c1ccc(CC(=O)c2nc3ccccc3s2)cc1	TEAD-YAP inh 34
N#CC(C#N)=NNc1ccc2c(c1)OCO2	TEAD-YAP inh 39.3
COC(=O)c1cc(OC)c(OC)cc1NC(=S)Nc1ccccc1	none
Cc1ccc(CCNC(=O)COc2ccc3c(c2)C(=O)CC(C)(C)O3)cc1	none
Cc1ccc(/C=c2/sc3nc4ccccc4n3c2=O)cc1	TEAD-YAP inh 73
CC(=O)Nc1nc(-c2ccc3c(c2)CCO3)cs1	none
O=C(NCCOc1ccccc1)C(=O)NCc1ccco1	TEAD-YAP inh 48
CC(=O)N(C1=C(N(C)C)C(=O)c2ccccc2C1=O)c1ccc(Cl)c(Cl)c1	TEAD-YAP inh 82.4
O=C(/C=C/c1cccs1)NCC1CCN(C(=O)/C=C/c2cccs2)CC1	none
O=S1(=O)c2cccc3cccc(c23)N1Cc1cc2c(cc1Br)OCO2	none
Clc1ccc(Nc2ncnc3c2cnn3-c2ccccc2)cc1	none
O=C(Cn1ncc2c(=O)oc3ccccc3c21)N1CCN(c2ccccc2)CC1	none
Cc1ccc(-c2n[nH]c(=S)n2/N=C\c2ccc(O)c(O)c2)cc1	none
CCc1ccc(Nc2ncc(C(=O)OC)c3ccccc23)cc1	FBW7 activator 4.0
O=C(O)c1ccccc1NC(=O)c1cc(Cl)c(Cl)cc1C(=O)O	none
COc1ccc(C2CC(=O)C=C(Nc3cc(Cl)ccc3O)C2)cc1 (configuration not stated)	FBW7 activator 2.1
CCOc1cc(C2CC(=O)Nc3ccc4ccccc4c32)cc(Br)c1O (configuration not stated)	TEAD-YAP inh 36
CC1(C)CC(N2CCCC2)=CC(=[N+]2CCCCCC2)C1	TEAD-YAP inh 66
CCCCC(=O)NC(c1ccc(C)cc1)c1ccc2cccnc2c1O (configuration not stated)	TEAD-YAP inh 85
COc1ccccc1C(=O)NN1C(=O)CCC1=O	none
Nc1c(C(=O)NCc2ccccc2)nnn1Cc1cccc(F)c1	none
COc1ccc(-n2nnnc2-c2cccc(OC)c2)cc1	TEAD-YAP inh 58
Oc1c(C(c2ccccc2)N2CCOCC2)ccc2cccnc12 (configuration not stated)	TEAD-YAP inh 87
Cc1nc(NC(=O)c2cccc(Br)c2)sc1C	none
Fc1cc(-c2nc(Nc3cccc(CN4CCCC4)c3)ncc2F)cc(N2CCOCC2)c1	TEAD-YAP inh 93
CCOC(=O)c1c(NC(=O)C2CC2c2ccccc2)sc(C)c1C (configuration not stated)	none
CCn1cc(CNC(=O)c2ccc([N+](=O)[O-])cc2Cl)c(C)n1	none
CC(Oc1ccc(Br)cc1Cl)C(=O)Nc1ccncc1 (configuration not stated)	TEAD-YAP inh 48
CCN(CC)C(=O)Cn1c(C)c(C#N)c2ccccc21	FBW7 activator 1.9
CS(=O)(=O)Nc1cccc(-c2ccnc(Nc3ccccc3)n2)c1	TEAD-YAP inh 68
COc1ccc(CCNc2cc(N3CCN(CCO)CC3)ccc2[N+](=O)[O-])cc1OC	TEAD-YAP inh 64
O=C(Nc1nc2ccc(-c3cn[nH]c3)cc2s1)C1COc2ccc(F)cc2C1 (configuration not stated)	TEAD-YAP inh 48
O=C(N/N=C/c1cccc2ccccc12)c1n[nH]c2c1CCC2	TEAD-YAP inh 47
COC(=O)c1ccc(COC(=O)CNC(=O)c2ccccc2)cc1	none
CCOC(=O)c1sc2ncnc(Nc3ccc(C)cc3Br)c2c1C	TEAD-YAP inh 58.8
COc1ccc(OCc2n(CC(=O)OC3CC(C)CCC3C(C)C)c3ccccc3[n+]2C)cc1 (configuration not stated)	TEAD-YAP inh 41
